Cycloheximide cs: Cycloheximide Counterscreen for Small Molecule Inhibitors of Shiga Toxin; cell reporter, cycloheximide protein synthesis inhibition counterscreen; 300,000 tested, 12% active; max response, %; in the data active = max response mostly above about 13%, no sharp cut-off; inactive = mostly below about 14%; also: read at 38.3 µM for the half of the compounds with a filed dose; 0% is about no effect
FMDV antiviral: High Throughput Screening for Foot and Mouth Disease Virus Antivirals | AID 1159524, 2015 | FMDV antiviral cell-based qHTS | 410,000 tested, 1.2% active | Potency, µM (highest dose often 57.9 µM), for the others: at the top dose activity change, negative = inhibition, actives largely listed as inhibitors; calls by dose curve; tested in HEK293T cells; also: read-out not given here; potency is read from the fitted curve at half-maximal effect; % is scaled to controls: 0 for no effect and ±100 for the full control effect; nearly all actives have a fitted effect of over 45% in size
Shiga inhibitor: A qHTS for Small Molecule Inhibitors of Shiga Toxin | Vero cells, Shiga toxin protein synthesis inhibition reporter | inhibition, % at 38.7 µM | 290,000 tested, 9.2% active | AID 2315, 2010; in the data active = inhibition mostly above about 28%, no sharp cut-off; inactive = mostly below about 43%; also: 0% is about no effect
Sm TGR inh: qHTS Assay for the Inhibitors of Schistosoma Mansoni Peroxiredoxins; Schistosoma mansoni thioredoxin glutathione reductase (TGR), Q962Y6; Potency, µM (top dose mostly 114 µM), for inactives: at the top dose activity change, negative = inhibition, usual class: inhibitors; 360,000 tested, 3% active; purified TGR, DTNB reduction, TNB absorbance 405 nm; active = well fitted inhibition curve with a large enough effect; inconclusive = small, poorly fitted or top-dose-only effect; inactive = no such curve, though single readings can be large or run the other way; also: potency is read from the fitted curve at half-maximal effect; % is scaled to controls: 0 for no effect and ±100 for the full control effect; nearly all actives have a fitted effect of over 60% in size
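TGR 20 nM + NADPH 100 uM (dispensed conc.), cpd preinc 15 min RT; start with NADPH (500 uM addition) then DTNB (15 mM addition). Kinetic TNB absorbance, 405 nm filter. Four-parameter Hill fit across titration.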
Active calls of the source: *; i = inactive; u = inconclusive; x = not tested or not shown; ! = a repeat was not active; [ ] = dose if it differs, or a comment. A selection: hits, their analogues and other compounds. The true share with any hit is near 12%.

SMILES | Cycloheximide cs | FMDV antiviral | Shiga inhibitor | Sm TGR inh
O.O.[Mn].[Mn].[Mn].[OH-].[OH-] | -6 | x | -4 | x
O=C(Nc1nc(-c2ccc(S(=O)(=O)N3CCCCCC3)cc2)cs1)c1ccccc1 | -5 | 11µM* | -4 | 1%
COc1cc(C(=O)O[C@H]2C/C(C)=C/CC/C(C)=C/[C@@H](O)C2C(C)C)ccc1O (stereo not given in full) | 11 | x | -2 | x
Cc1onc(-c2ccccc2)c1C(=O)Nc1ccc(S(=O)(=O)N2CCCC2)cc1 | 19* | 16% | 34 | 3%
COc1ccccc1N1CCN(c2cc(C)nc3nncn23)CC1 | x | -15% | x | u
CCOc1ccc(C(=O)Nc2ccc3c(c2)OCCO3)cc1Br | x | 43% | x | 1%
COc1cccc(/C=C/C(=O)NCCc2ccc3c(c2)OCCO3)c1 | 8 | 0% | 23 | -1%
COCCN1C(=O)NC(=O)/C(=C\c2ccc(F)cc2)C1=O | -2 | -5% | 27 | u
Oc1ccc(-c2nccc(-c3ccc(Cl)cc3)n2)cc1 | 53* | 48% | 123* | -7%
CC(OC(=O)c1cc(O)c2ccccc2c1O)C(=O)Nc1ccc(C(N)=O)cc1 (stereo not given) | x | 16% | x | 22µM*
Cc1nn(CCC(=O)NCc2cccc(Br)c2)c(=O)c2nn(-c3ccccc3)c(C)c12 | x | -9% | x | -8%
O=C(Nc1ccc2oc(-c3ccc4ccccc4c3)nc2c1)c1cccc(Cl)c1Cl | x | 21% | x | -2%
NC(=O)c1ccc(NC(=O)CNCc2ccccc2Cl)cc1 | 14* | 40% | 49* | 3%
Cn1c(N)c(C(=O)COC(=O)CSc2ccccc2)c(=O)n(C)c1=O | 16* | 25% | 27 | -4%
O=C1OC(c2ccc(Cl)cc2)/C(=C(/O)c2ccccc2)C1=O (stereo not given) | 37* | 39% | 65* | -16%
Cc1ccc(NC(=O)c2cnc(SCC(=O)N3CCCc4ccccc43)n(C)c2=O)cc1 | x | 30% | x | u
Cc1ccc(Cl)cc1NC(=O)c1cnn2c1NC(c1ccco1)CC2C(F)(F)F (stereo not given) | 1 | u | -26 | 0%
COc1ccc(-c2cc(C(F)(F)F)n3nc(C(=O)Nc4cc(C(F)(F)F)ccc4Cl)cc3n2)cc1OC | x | -15% | x | -1%
Cc1cc(NC(=O)CSc2ccc(Cl)cc2)no1 | 9 | 3% | 11 | -5%
COc1ccccc1NC(=S)NC(=O)c1ccc(-c2ccc(Cl)cc2)o1 | -2 | x | -9 | -22%
Cc1[nH]c2ccc3ncccc3c2c1C | 15* | 28% | -25 | 6%
O=C1NC(=O)C(=Cc2ccc(N3CCOCC3)o2)C(=O)N1 | 1 | 9% | 20 | u
CCOC(=O)c1cc(S(=O)(=O)Nc2ccc(Br)c(C)c2)[nH]n1 | x | 62% | x | 20%
COc1cc(CCC(=O)Nc2ccc(C)c(S(=O)(=O)N(C)C)c2)cc(OC)c1OC | -3 | 28µM* | -5 | -10%
COc1ccc(N2Cc3ccccc3C2=O)cc1 | 35* | -20% | x | 3%
SMILES | Cycloheximide cs | FMDV antiviral | Shiga inhibitor | Sm TGR inh
CCOC(=O)c1ccc(N2C(=O)c3n[nH]c(-c4ccco4)c3C2c2cccc(O)c2)cc1 (stereo not given) | x | 25µM* | x | 15%
COC(=O)N1C(=O)[C@](c2ccccc2)(C2CCCC2)N1C(=O)OC | 19* | u | 14 | 20µM*
O=C(NNC(=O)c1cccc(Cl)c1)NNC(=O)c1cccc(Cl)c1 | x | -5% | x | x
CCn1c(C)c(C)c2cc(C(=O)NCc3cccc(C)c3)ccc21 | x | 7% | x | 3%
Cc1ccc2nc(-c3ccc(NC(=O)CNC4CC4)cc3)sc2c1 | 42* | 30% | 95* | -2%
O=C(COc1cccc2c1CCN(Cc1ccc(Br)cc1)C2=O)N1CCOCC1 | -5 | u | 24 | u
N#C/C(=C\c1ccc2c(c1)OCO2)C(=O)NCc1ccco1 | 1 | 23% | -13 | 12%
O=C(Cc1ccc(NC(=O)N2CCCCc3ccccc32)cc1)NCc1ccccc1 | x | -20% | x | -3%
O=C(CC1CCCCC1)Nc1nc2ccccc2s1 | 33* | 26% | 59* | x
CCC(=O)Nc1ccc(-c2nc3ncccc3o2)cc1C | x | 47% | x | -6%
N/C(=N\OC(=O)c1ccccc1Br)c1cccc([N+](=O)[O-])c1 | 52* | 13% | 118* | -16%
CCN1c2ccccc2NC2N=C(OC)C(c3ccccc3)C21 (stereo not given) | 18* | -12% | 5 | -8%
O=C(Nc1ccc(Br)cc1)C1OCCc2ccccc21 (stereo not given) | 18* | 22% | 51* | 0%
CS(=O)(=O)N1CCC2(CCCN(c3ccccn3)C2)CC1 | x | -11% | x | x
O=C(c1ccccc1)c1ccccc1N1C(=O)C=CC1=O | 10 | u | 17 | 0.56µM*
CCN(CC)C(=O)Oc1ccc(Cl)c2cccnc12 | -3 | u | -17 | x
CC1=C(O)C(=O)C=C2C1=CC=C1[C@]2(C)CC[C@@]2(C)C3C[C@](C)(C(=O)O)CC[C@@]3(C)CC[C@@]12C (stereo not given in full) | x | 4µM* | x | x
COc1ccc(C(=O)Nn2c(SCC(=O)NC3CCCC3)nc3ccccc3c2=O)cc1 | 69* | 18µM* | 46 | -26%
CC(=O)n1cc(/C=N/NC(=O)c2ccccc2O)c2ccccc21 | 26* | 16% | 66* | 29%
C=CC(=O)Oc1ccc(N2Cc3ccccc3C2=O)cc1 | x | -12% | x | x
COc1ccc(-c2c(O)c3cc(O)cc(O)c3oc2=O)cc1 | 44* | x | 71* | x
CC(=O)c1cccc(NC(=S)NCCC2=CCCCC2)c1 | 33* | 0% | 47* | 4%
COCCNC(=O)CCCn1c(SCC(=O)c2ccc(Br)cc2)nc2c(sc3ccccc32)c1=O | x | -10% | x | 7%
O=C(Nc1ccccc1)OCCOc1ccccc1 | 32* | 17% | 61* | 12%[11.4 µM]
Cc1nnc(N2CCC(C(=O)NC3CCCCC3)CC2)c2nn(-c3ccc(Cl)cc3)c(C)c12 | x | -2% | x | 0%
SMILES | Cycloheximide cs | FMDV antiviral | Shiga inhibitor | Sm TGR inh
Cc1ccc(C(=O)C=Cc2ccc3c(c2)OCO3)c(C)c1 | x | 7% | x | x
CCN(C(=O)c1cc2c(Cl)nc3ccc(C)cc3c2s1)c1cc(OC)ccc1OC | x | u | x | 1%
COc1ccccc1-c1ccc(C(=O)O)o1 | 22*! | 19% | 75 | -29%
CC1=CC2=NC(=O)/C(=C/c3coc4ccc(Cl)cc4c3=O)C(=N)N2O1 | 2 | -28% | -3 | -6%
O=P(O)(O)OC1[C@H](O)[C@H](OP(=O)(O)O)C(OP(=O)(O)O)[C@H](OP(=O)(O)O)[C@H]1O (stereo not given in full) | -10 | x | i | x
Nc1ccc(Cc2nc3cc4ccccc4cc3[nH]2)cc1 | 45* | x | 52* | 8%

Compound activity deposited in PubChem BioAssay by National Center for Advancing Translational Sciences (NCATS).
